Measured values from PubChem BioAssay (NCI).
Compounds without any hit were thinned out: in the full panel of roughly 83,000, 20% have a hit.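 Step 1: grow cells in 96-well plates. Step 2: add test compound at a single concentration. Step 3: incubate 48 h. Step 4: record percent growth.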 Values without a mark were called inactive. The source made the active and inactive calls. How the source made its calls: active means growth percent below 10; inactive means the rest.

Assays:
Experiment in all cases: NCI-60 one-dose screen, 48 h (100 = growth as untreated, 0 = no growth, -100 = all killed)
Conditions in all cases: 10 µM
[1] = system: EKVX NSCLC
[2] = system: SN12C renal
[3] = system: UO-31 renal
[4] = system: TK-10 renal
[5] = system: ACHN renal
[6] = system: CAKI-1 renal
[7] = system: CCRF-CEM leukemia
[8] = system: MOLT-4 leukemia
[9] = system: SR leukemia
[10] = system: RPMI-8226 leukemia
[11] = system: OVCAR-8 ovarian
[12] = system: OVCAR-5 ovarian
[13] = system: OVCAR-4 ovarian
[14] = system: SK-OV-3 ovarian
[15] = system: IGROV1 ovarian
[16] = system: OVCAR-3 ovarian
[17] = system: HS 578T breast
[18] = system: NCI/ADR-RES ovarian
[19] = system: T-47D breast
[20] = system: A498 renal

| SMILES | growth [1] [%] | growth [2] [%] | growth [3] | growth [4] | growth [5] [%] | growth [6] | growth [7] [%] | growth [8] | growth [9] [%] | growth [10] [%] | growth [11] | growth [12] [%] | growth [13] [%] | growth [14] [%] | growth [15] | growth [16] | growth [17] | growth [18] | growth [19] [%] | growth [20] [%] |
| --- | --- | --- | --- | --- | --- | --- | --- | --- | --- | --- | --- | --- | --- | --- | --- | --- | --- | --- | --- | --- |
| O=C(N/N=C/c1ccccc1)C(Oc1ccccc1)c1ccccc1 (centres undefined) | 80.8 | 96.5 | 76% | 106% | 93.1 | 85.6% | 93.7 | 101% | 91.8 | 98.1 | 100% | 101 | 102 | 104 | 98.9% | 105% | 98.4% | 75.2% | 94.4 | – |
| O=C(CSSCC(=O)c1ccc(Cl)cc1)c1ccc(Cl)cc1 | 91.4 | 79.1 | 86.4% | 41.3% | 82.1 | 96.5% | 15.3 | 13.9% | 18.7 | 24.9 | 47.8% | 60.1 | 85.8 | 60 | 78.9% | 78.4% | – | -13% (active) | 74.8 | – |
| COc1cc(/C=N/NC(=O)c2ccccc2Nc2ccnc(C(F)(F)F)c2)ccc1O | 106 | 122 | 98.1% | 147% | 111 | -21.2% (active) | – | -89.5% (active) | – | 90.8 | 101% | 116 | – | 98.9 | 123% | 109% | 97.4% | 143% | 116 | 116 |
| COc1ccc(OC)c(/C=C/c2nc(SCc3ccccc3)n(-c3ccc(Cl)cc3)n2)c1 | 74.3 | 74.2 | -48.7% (active) | 105% | 80.8 | 0.228% (active) | 24.2 | 30.4% | 19.5 | 42.5 | 83.6% | 102 | – | 86.2 | 43.9% | 17.3% | -2.4% (active) | 19.1% | 78 | – |
| Nc1nc(N=Nc2ccc(O)cc2)cc(=O)[nH]1 | 91.4 | 101 | 93.6% | 120% | 105 | 91.4% | 97.5 | 104% | 94.3 | 106 | 97.2% | 104 | – | 104 | 109% | 125% | 108% | 94.6% | 95.7 | – |
| O=C(Nc1nc(-c2ccccc2Cl)cs1)c1cc(-c2ccc(Cl)cc2)nc2ccc(Cl)cc12 | 73.9 | 30.3 | 28.4% | 98.4% | 36.9 | 81.7% | 28.4 | 18.4% | 12.9 | 14 | 1.38% (active) | – | 44 | 82 | 24.4% | 2.87% (active) | 14.9% | 2.23% (active) | 64.3 | – |
| O=c1c2ccccc2nc(SCCN2CCCCC2)n1CCc1ccccc1 | 70.7 | 81.5 | 57.2% | 97.2% | 102 | 73.9% | – | – | – | – | 95.9% | 88.7 | 86.7 | 92.6 | 78.7% | 94.1% | 93.9% | 87.6% | 65.5 | 83.1 |
| N#CCCN(NC(=O)OCc1ccccc1)C(=O)OCc1ccccc1 | 91.8 | 106 | 80.7% | 120% | 102 | 88.4% | 99 | 97.1% | 107 | 110 | 99% | 108 | 111 | 122 | 118% | 118% | 103% | 105% | 109 | – |
| COc1cccc(-c2cc(-c3cccc(NS(C)(=O)=O)c3)nc(N)c2C#N)c1O | 32.6 | 50.7 | 15.3% | 71.3% | 43.3 | -11.9% (active) | 12.3 | 35% | 24.6 | – | 42.4% | 84.1 | 52.8 | 27.2 | 91.2% | -16% (active) | 52.8% | – | 52 | – |
| COC(=O)c1ccc(=O)oc1 | 98.6 | 85.8 | 75.7% | 103% | 98.9 | 101% | 101 | 94% | 89.2 | 93.7 | 104% | 89.1 | 102 | 107 | 112% | 116% | – | 97.1% | 96.3 | – |
| CCn1cc(C(=O)O)c(=O)c2cnc(N3CCCC3)nc21 | 93.7 | 110 | 74.8% | 116% | 100 | 85.8% | – | 108% | 110 | – | 101% | 103 | 105 | 108 | 103% | 119% | 99.9% | 102% | 99.1 | 87.6 |
| O=C(N/N=C/c1ccccc1O)C(O)(c1ccccc1)c1ccccc1 | 20 | 66.3 | 23.7% | 53.9% | 35.5 | 23% | 24.7 | 31.2% | 42.6 | 62 | 60.1% | 73.9 | 26.7 | 66.9 | 43.7% | 8.52% (active) | 74% | 35.9% | 48.1 | – |
| CCOC(=O)C1CCc2c(ccc3ccccc23)N1CCC#N (centres undefined) | 92.8 | 98.7 | 74.9% | 116% | 115 | 80.2% | 89.2 | 77.9% | 63 | 104 | 107% | 107 | – | – | 93.5% | 115% | 99.9% | 82% | 97.5 | – |
| N#CSCC1CC(O)(c2ccccc2)CC(c2ccc(Cl)cc2)O1 (centres undefined) | 54 | 23.2 | 15.1% | -5.7% (active) | 48.3 | 44.5% | 15 | -11.5% (active) | 11.4 | 18.1 | 66.7% | 101 | 40 | 102 | -25.7% (active) | -36% (active) | 21% | 47.2% | 27.4 | – |
| O=C(O)CN1C(=O)c2cccc3cccc(c23)C1=O | 82.6 | 95.4 | 97.1% | 114% | 101 | 89% | – | 115% | – | – | 98.8% | 105 | 100 | 94 | 111% | 118% | 108% | 102% | 90.1 | 85.9 |
| O=C1C(c2ccccc2)C2C=CC(C2)N1O (centres undefined) | 101 | 102 | 68% | 101% | 107 | 106% | 82.6 | 92.5% | 105 | 81 | 104% | 119 | 116 | 106 | 108% | 112% | 105% | 112% | 92.1 | – |
| Cc1ccc(Nc2nnc(-c3cc(-c4ccncc4)n(-c4ccccc4)n3)s2)cc1 | 97.7 | 88.5 | 40.3% | 102% | 83 | 85.9% | 35.7 | 59.5% | 63.6 | 38.6 | 63.5% | – | – | 100 | 89.2% | 118% | 61.9% | 59.2% | 64.5 | – |
